The record followed here is PubChem BioAssay (EPA / NIEHS).

Calls of active or inactive are those of the source. How the source made its calls: active means hit-call score of the fitted dose curve at least 0.9, where 1 is the maximum; inactive means score below 0.9.

What all share (conditions): mRNA level, 48 h; actives raise or lower the signal
Read-out in assay [1]: Bcl-2 (BAX) gene, BAX (gene 581)
In words: LTEA_HepaRG_BAX: Life Technologies and Expression Analysis (LTEA) Assay for Bcl-2 (BAX) gene using HepaRG (AID 2283470). The procedure, abridged: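 Gene expression measured by Fluidigm qRT-PCR with three housekeeping genes for normalisation. HepaRG cells, plated 48 h beforehand, treated 48 h at up to 100 uM (8-point, half-log) in 0.5% DMSO. Bidirectional fitting versus DMSO.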

Read-out in assay [2]: adenosine kinase (ADK) gene, ADK (gene 132)
Briefly: LTEA_HepaRG_ADK: Life Technologies and Expression Analysis (LTEA) Assay for adenosine kinase (ADK) gene using HepaRG (AID 2283471). The procedure, abridged:
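Read-out is ADK transcript level measured by qRT-PCR and normalised to three housekeeping genes. Cells are human HepaRG, dosed for 48 h at up to 100 uM in 0.5% DMSO. Gain or loss of signal is fitted against DMSO controls.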

Read-out in assay [3]: Alpha-fetoprotein (AFP) gene, AFP (gene 174)
Briefly: LTEA_HepaRG_AFP: Life Technologies and Expression Analysis (LTEA) Assay for Alpha-fetoprotein (AFP) gene using HepaRG (AID 2283472). The procedure, abridged: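 AFP transcript measured by TaqMan qRT-PCR with three housekeeping genes for normalization, after 48 h chemical treatment of HepaRG cells (top 100 uM, half-log steps, 0.5% DMSO). Gain or loss fitted against vehicle.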

Read-out in a further assay: BCL2L11 (gene 10018)
In words: LTEA_HepaRG_BCL2L11: Life Technologies and Expression Analysis (LTEA) Assay for Bcl-2 (BCL2L11) gene using HepaRG (AID 2283473). The gist of the method: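 Human hepatic HepaRG cultures are treated 48 h with test chemicals (maximum 100 uM, 0.5% DMSO vehicle). Expression of BCL2L11 is measured by qRT-PCR against ACTB, GAPDH and POLR2A, with activity in either direction scored relative to vehicle.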

Read-out in assay [4]: Apolipoprotein A-V (APOA5) gene, APOA5 (gene 116519)
In words: LTEA_HepaRG_APOA5: Life Technologies and Expression Analysis (LTEA) Assay for Apolipoprotein A-V (APOA5) gene using HepaRG (AID 2283474). The gist of the method: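 Concentration-response of APOA5 expression in HepaRG: eight half-log doses to 100 uM, 48 h, qRT-PCR normalized to ACTB/GAPDH/POLR2A, bidirectional fitting with 0.5% DMSO as baseline.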

Read-out in assay [5]: Apoptosis regulator Bcl-2 (Homo sapiens) (UniProt P10415)
In words: LTEA_HepaRG_BCL2: Life Technologies and Expression Analysis (LTEA) Assay for Bcl-2 gene using HepaRG (AID 2283475). The gist of the method:
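qRT-PCR of BCL2 transcript, normalized to three housekeeping genes (ACTB, GAPDH, POLR2A), after 48 h chemical exposure of HepaRG cells; concentrations top 100 uM with half-log dilutions, 0.5% DMSO vehicle, duplicates; changes up or down fitted relative to vehicle.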

Read-out in assay [6]: Bcl-2 (BID) gene, BID (gene 637)
In words: LTEA_HepaRG_BID: Life Technologies and Expression Analysis (LTEA) Assay for Bcl-2 (BID) gene using HepaRG (AID 2283476). The procedure, abridged:
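Duplicate 48 h treatments of HepaRG cells in serum-free induction medium spanned 100 uM downward in half-log steps, 0.5% DMSO. Transcript change quantified by qRT-PCR against three housekeeping genes, fitted up or down versus DMSO.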

Read-out in the next assay: Caspase-3 (Homo sapiens) (UniProt P42574)
In words: LTEA_HepaRG_CASP3: Life Technologies and Expression Analysis (LTEA) Assay for cysteine-aspartic acid protease (CASP3) using HepaRG (AID 2283477). The procedure, abridged:
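Transcript-level assay: CASP3 mRNA in human HepaRG after 48 h treatment, eight half-log concentrations from 100 uM in 0.5% DMSO, quantified by qRT-PCR.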

Read-out in assay [7]: Cytochrome P450 (CYP24A1), CYP24A1 (gene 1591)
In words: LTEA_HepaRG_CYP24A1: Life Technologies and Expression Analysis (LTEA) Assay for Cytochrome P450 (CYP24A1) using HepaRG (AID 2283478). The procedure, abridged: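 Gene expression of CYP24A1 by TaqMan qRT-PCR in HepaRG after 48 h treatment, highest concentration 100 uM; activity fitted in both directions relative to DMSO vehicle.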

Read-out in assay [8]: Cytochrome P450 (CYP1A2), CYP1A2 (gene 1544)
Briefly: LTEA_HepaRG_CYP1A2: Life Technologies and Expression Analysis (LTEA) Assay for Cytochrome P450 (CYP1A2) using HepaRG (AID 2283479). The gist of the method: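 In duplicate wells, HepaRG cultures maintained in 0.5% DMSO were treated 48 h across an 8-point, half-log series topping at 100 uM; phenobarbital (1 mM) served as induction control. Expression was read by qRT-PCR.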

Read-out in assay [9]: cysteine-aspartic acid protease (CASP8), CASP8 (gene 841)
In words: LTEA_HepaRG_CASP8: Life Technologies and Expression Analysis (LTEA) Assay for cysteine-aspartic acid protease (CASP8) using HepaRG (AID 2283480). The gist of the method:
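Concentration-response in duplicate up to 100 uM (half-log steps, 0.5% DMSO) on differentiated HepaRG cultures for 48 h. Expression change of CASP8 mRNA is determined by TaqMan qRT-PCR with housekeeping-gene normalization.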

Read-out in assay [10]: Cytochrome P450 (CYP2B6), CYP2B6 (gene 1555)
In words: LTEA_HepaRG_CYP2B6: Life Technologies and Expression Analysis (LTEA) Assay for Cytochrome P450 (CYP2B6) using HepaRG (AID 2283481). The gist of the method: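 Human HepaRG, 48 h dosing, 0.5% DMSO vehicle, top dose 100 uM. CYP2B6 transcript by qRT-PCR, housekeeping-normalized, bidirectional curve fit.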

Read-out in assay [11]: Cytochrome P450 2C19 (Homo sapiens) (UniProt P33261)
Briefly: LTEA_HepaRG_CYP2C19: Life Technologies and Expression Analysis (LTEA) Assay for CYP2C19 using HepaRG (AID 2283482). The gist of the method: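 Endpoint: CYP2C19 mRNA change, bidirectional fit vs 0.5% DMSO. Cells: HepaRG, 48 h exposure, eight-point series topping at 100 uM. Quantitation: qRT-PCR normalized to ACTB, GAPDH, POLR2A.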

Read-out in another assay: CYP2C9 (gene 1559)
Briefly: LTEA_HepaRG_CYP2C9: Life Technologies and Expression Analysis (LTEA) Assay for CYP2C9 using HepaRG (AID 2283484). The procedure, abridged:
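Eight-point concentration-response (highest 100 uM, half-log dilutions) in HepaRG cells for 48 h; CYP2C9 expression by qRT-PCR normalized to ACTB, GAPDH, POLR2A. Bidirectional fit, DMSO baseline.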

Read-out in another assay: CYP2E1 (gene 1571)
In words: LTEA_HepaRG_CYP2E1: Life Technologies and Expression Analysis (LTEA) Assay for CYP2E1 using HepaRG (AID 2283485). The gist of the method:
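CYP2E1 transcript measured by Fluidigm qRT-PCR against three housekeeping genes in human HepaRG cells treated 48 h (top 100 uM, half-log steps, 0.5% DMSO vehicle). Gain or loss fitted relative to DMSO baseline.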

Read-out in assay [12]: Cytochrome P450 3A4 (Homo sapiens) (UniProt P08684)
In words: LTEA_HepaRG_CYP3A4: Life Technologies and Expression Analysis (LTEA) Assay for CYP3A4 using HepaRG (AID 2283487). The gist of the method:
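HepaRG, 48 h exposure, 8-pt CRC from 100 uM (half-log), 0.5% DMSO, duplicates; serum-free induction medium. Readout: CYP3A4 mRNA, qRT-PCR, ACTB/GAPDH/POLR2A normalization. Bidirectional fit vs DMSO.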

Read-out in assay [13]: DNA damage-inducible transcript 3 (DDIT3), DDIT3 (gene 1649)
Briefly: LTEA_HepaRG_DDIT3: Life Technologies and Expression Analysis (LTEA) Assay for DNA damage-inducible transcript 3 (DDIT3) using HepaRG (AID 2283488). The procedure, abridged: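 DDIT3 transcript was quantified by qRT-PCR with ACTB/GAPDH/POLR2A normalization after 48 h chemical treatment of differentiated HepaRG cells in 0.5% DMSO. Dosing was eight-point, half-log, top 100 uM, duplicate wells. Curves fitted bidirectionally versus DMSO.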

Read-out in assay [14]: Pro-epidermal growth factor (Homo sapiens) (UniProt P01133)
In words: LTEA_HepaRG_EGF: Life Technologies and Expression Analysis (LTEA) Assay for Epidermal growth factor (EGF) using HepaRG (AID 2283489). The gist of the method:
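Concentration-response mRNA assay: HepaRG cells dosed 48 h (max 100 uM, 0.5% DMSO), EGF measured by qRT-PCR and normalized to ACTB/GAPDH/POLR2A.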

Read-out in another assay: CYP4A11 (gene 1579)
In words: LTEA_HepaRG_CYP4A11: Life Technologies and Expression Analysis (LTEA) Assay for CYP4A11 using HepaRG (AID 2283486). The gist of the method:
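Human hepatic HepaRG cultures receive duplicate 48 h exposures across a concentration-response series topping at 100 uM. Expression changes in CYP4A11 are measured by qRT-PCR relative to DMSO controls.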

Read-out in a further assay: CYP2C8 (gene 1558)
Briefly: LTEA_HepaRG_CYP2C8: Life Technologies and Expression Analysis (LTEA) Assay for CYP2C8 using HepaRG (AID 2283483). The procedure, abridged: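 This is a transcriptional endpoint in HepaRG cultures: 48 h exposure, highest concentration 100 uM. CYP2C8 mRNA is quantified by TaqMan qRT-PCR.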

Apoptosis regulator Bcl-2 (Homo sapiens), sequence (P10415 whole entry, looked up): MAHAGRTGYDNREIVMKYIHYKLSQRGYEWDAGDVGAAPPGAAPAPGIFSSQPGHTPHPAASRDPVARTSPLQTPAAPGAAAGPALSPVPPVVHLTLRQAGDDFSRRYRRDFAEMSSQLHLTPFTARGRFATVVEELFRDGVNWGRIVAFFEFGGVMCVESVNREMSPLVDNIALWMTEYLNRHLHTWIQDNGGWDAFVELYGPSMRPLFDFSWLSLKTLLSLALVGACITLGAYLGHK
Cytochrome P450 3A4 (Homo sapiens), sequence (P08684 whole entry, looked up): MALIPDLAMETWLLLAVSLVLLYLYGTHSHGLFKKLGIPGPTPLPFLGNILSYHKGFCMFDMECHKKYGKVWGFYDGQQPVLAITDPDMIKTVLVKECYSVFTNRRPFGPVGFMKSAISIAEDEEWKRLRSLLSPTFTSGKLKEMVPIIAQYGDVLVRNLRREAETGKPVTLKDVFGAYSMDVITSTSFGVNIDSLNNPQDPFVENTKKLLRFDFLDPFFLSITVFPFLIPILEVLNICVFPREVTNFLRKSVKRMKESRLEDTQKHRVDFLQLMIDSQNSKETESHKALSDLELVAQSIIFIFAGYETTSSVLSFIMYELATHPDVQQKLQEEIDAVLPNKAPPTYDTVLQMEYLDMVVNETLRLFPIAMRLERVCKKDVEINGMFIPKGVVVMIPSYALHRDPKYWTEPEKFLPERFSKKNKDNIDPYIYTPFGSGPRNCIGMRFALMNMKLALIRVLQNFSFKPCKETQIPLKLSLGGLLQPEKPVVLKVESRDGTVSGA
Caspase-3 (Homo sapiens), sequence (P42574 whole entry, looked up): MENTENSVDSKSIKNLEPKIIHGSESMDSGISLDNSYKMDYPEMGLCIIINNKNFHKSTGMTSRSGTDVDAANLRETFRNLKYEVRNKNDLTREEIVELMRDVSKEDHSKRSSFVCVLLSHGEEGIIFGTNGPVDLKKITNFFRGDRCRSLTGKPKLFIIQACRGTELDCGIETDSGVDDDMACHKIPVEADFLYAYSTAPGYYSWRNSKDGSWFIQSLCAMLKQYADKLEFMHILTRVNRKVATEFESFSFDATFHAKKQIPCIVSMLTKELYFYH
Cytochrome P450 2C19 (Homo sapiens), sequence (P33261 whole entry, looked up): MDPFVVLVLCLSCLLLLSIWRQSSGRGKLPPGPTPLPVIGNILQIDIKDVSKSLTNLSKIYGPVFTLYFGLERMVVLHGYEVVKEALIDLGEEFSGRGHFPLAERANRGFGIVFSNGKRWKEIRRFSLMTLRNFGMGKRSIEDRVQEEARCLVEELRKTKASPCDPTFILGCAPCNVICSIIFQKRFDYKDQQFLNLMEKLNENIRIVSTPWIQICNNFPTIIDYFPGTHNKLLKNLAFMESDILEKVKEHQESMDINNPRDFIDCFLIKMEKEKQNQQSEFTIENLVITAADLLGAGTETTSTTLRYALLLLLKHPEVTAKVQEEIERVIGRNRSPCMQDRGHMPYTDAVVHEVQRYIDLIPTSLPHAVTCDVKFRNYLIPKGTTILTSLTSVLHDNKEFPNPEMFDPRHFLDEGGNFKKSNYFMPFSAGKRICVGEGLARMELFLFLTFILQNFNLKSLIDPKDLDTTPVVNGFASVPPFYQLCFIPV

For the compound `CS(=O)(=O)c1cc(C(F)(F)F)ccc1C(=O)c1cnoc1C1CC1`, the call (in assay [1]; in assay [2]; in [3]; with BCL2L11 (gene 10018); in assay [4]; in [5]) was inactive. For the same compound, the compound was classed as inactive (in [6]; with Caspase-3 (Homo sapiens); in assay [7]; in assay [8]; in [9]; in assay [10]). Also, the compound was classed as inactive (in assay [11]; with CYP2C9 (gene 1559); in assay [13]; in [14]). Also, the AC50 is 9.92 µM (active) with CYP2E1 (gene 1571) and 35 µM (active) in assay [12].

For `CC(C)Nc1nc(Cl)nc(NC(C)C)n1`, the outcome (in assay [1]; in assay [2]; in the assay with BCL2L11 (gene 10018); in assay [4]; in [5]; in assay [6]) was inactive. The compound was classed as inactive (with Caspase-3 (Homo sapiens); in assay [7]; in assay [8]; in assay [9]; with CYP2C9 (gene 1559); in the assay with CYP4A11 (gene 1579)). Further, the result in [13] and in assay [14] was inactive. For the same compound, the AC50 is 24.8 µM (active) in assay [3]; 2.93 µM (active) in [10]; 4.74 µM (active) in assay [11]; 37.8 µM (active) in the assay with CYP2E1 (gene 1571); 7.35 µM (active) in assay [12].

For `Clc1cccc(C(Cl)(Cl)Cl)n1`, the outcome (in assay [1]; in assay [2]; in [3]; with BCL2L11 (gene 10018); in [4]; in assay [5]) was inactive. Further, the outcome (in assay [6]; with Caspase-3 (Homo sapiens); in assay [7]; in assay [8]; in assay [9]; in assay [11]) was inactive. Moreover, the call (with CYP2C8 (gene 1558); with CYP2C9 (gene 1559); with CYP2E1 (gene 1571); with CYP4A11 (gene 1579); in [12]; in [13]) was inactive. Besides, the result in assay [14] was inactive. Besides, the AC50 in assay [10] is 2.9 µM (active).

As to `COc1cc(OC)nc(NC(=O)NS(=O)(=O)c2ncccc2OCC(F)(F)F)n1`, the result (in [1]; in assay [2]; in assay [3]; with BCL2L11 (gene 10018); in assay [4]; in [5]) was inactive. Further, the call (in [6]; in the assay with Caspase-3 (Homo sapiens); in assay [7]; in assay [8]; in assay [9]; with CYP2E1 (gene 1571)) was inactive. Also, the compound was classed as inactive in assay [13] and in assay [14]. The AC50 in assay [10] is 23.8 µM (active); in assay [11] it was 16.3 µM (active); in the assay with CYP2C9 (gene 1559), 6.59 µM (active); in [12], 13.3 µM (active).

Turning to `CC1(C)C(C=C(Cl)Cl)C1C(=O)OC(C#N)c1cccc(Oc2ccccc2)c1` (configuration not stated), the call (in [1]; in [2]; in assay [3]; with BCL2L11 (gene 10018); in assay [4]; in assay [5]) was inactive. For the same compound, the outcome (in assay [6]; in the assay with Caspase-3 (Homo sapiens); in [7]; in [9]; with CYP2C9 (gene 1559); with CYP4A11 (gene 1579)) was inactive. Further, the compound was called inactive in [13] and in assay [14]. The half-maximal activity concentration (AC50) in assay [8] is 21.9 µM (active); in assay [10], 9.35 µM (active); in [11], 23.7 µM (active); with CYP2E1 (gene 1571) it was 50.2 µM (active).

For the compound `Cc1cc(C)nc(Nc2ccccc2)n1`, the outcome (in assay [1]; in [2]; in assay [3]; with BCL2L11 (gene 10018); in assay [4]; in assay [5]) was inactive. Further, the call (in assay [6]; with Caspase-3 (Homo sapiens); in [7]; in assay [9]; in [11]; in the assay with CYP2C8 (gene 1558)) was inactive. Moreover, the compound was called inactive (with CYP2C9 (gene 1559); in the assay with CYP2E1 (gene 1571); in assay [12]; in assay [13]; in assay [14]). Moreover, the AC50 was 88.8 µM (active) in [8] and 6.39 µM (active) in assay [10].

For orientation: AC50 means the midpoint of the concentration-response curve, whichever way the signal moves.
